What all share (set-up): scale not given: direction of the effect not stated beside the values
Experiment [1] deals with Protein translocase subunit SecA (Escherichia coli (strain K12)) (UniProt P10408). The experiment can be described thus: Assay to Identify E. coli SecA ATPase Inhibitors. The format is functional. As to conditions: 30 µM.
Experiment [2] deals with T1, Ubiquitin-activating enzyme e1, putative (Leishmania donovani (strain BPK282A1)) (UniProt E9BSI1).
T1 sequence (whole entry): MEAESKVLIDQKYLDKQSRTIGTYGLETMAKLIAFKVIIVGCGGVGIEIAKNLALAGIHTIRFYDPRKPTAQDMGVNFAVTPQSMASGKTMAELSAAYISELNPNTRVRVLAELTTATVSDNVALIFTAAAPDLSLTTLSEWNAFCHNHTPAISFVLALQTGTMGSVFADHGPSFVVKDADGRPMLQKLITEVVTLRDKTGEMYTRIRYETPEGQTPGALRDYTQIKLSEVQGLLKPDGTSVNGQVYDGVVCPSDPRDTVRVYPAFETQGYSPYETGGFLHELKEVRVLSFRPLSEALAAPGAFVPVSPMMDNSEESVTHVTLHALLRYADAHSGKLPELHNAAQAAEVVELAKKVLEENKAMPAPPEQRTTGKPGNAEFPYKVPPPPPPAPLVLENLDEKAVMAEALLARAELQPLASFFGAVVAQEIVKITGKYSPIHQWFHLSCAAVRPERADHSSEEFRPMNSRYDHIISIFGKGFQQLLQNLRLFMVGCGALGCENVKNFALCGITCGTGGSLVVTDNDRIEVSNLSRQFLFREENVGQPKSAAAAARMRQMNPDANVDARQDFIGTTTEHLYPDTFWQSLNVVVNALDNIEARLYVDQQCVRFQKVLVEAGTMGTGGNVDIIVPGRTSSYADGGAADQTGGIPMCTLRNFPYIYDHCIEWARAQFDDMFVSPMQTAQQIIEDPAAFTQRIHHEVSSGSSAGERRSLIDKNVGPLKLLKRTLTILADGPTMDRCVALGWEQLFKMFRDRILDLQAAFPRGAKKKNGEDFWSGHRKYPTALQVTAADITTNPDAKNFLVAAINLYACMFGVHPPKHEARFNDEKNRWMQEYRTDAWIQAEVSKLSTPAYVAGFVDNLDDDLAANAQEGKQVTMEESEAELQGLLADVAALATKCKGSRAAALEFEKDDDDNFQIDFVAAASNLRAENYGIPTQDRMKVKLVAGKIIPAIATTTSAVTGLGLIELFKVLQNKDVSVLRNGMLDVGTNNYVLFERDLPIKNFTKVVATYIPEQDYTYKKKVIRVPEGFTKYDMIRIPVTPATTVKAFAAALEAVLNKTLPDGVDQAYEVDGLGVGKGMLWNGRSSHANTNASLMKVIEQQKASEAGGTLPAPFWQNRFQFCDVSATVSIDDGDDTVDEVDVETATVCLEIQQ
As to the kind of experiment: Leishmania donovani Ubiquitin Activating Enzyme (LdE1). The format is functional. As to conditions: 30 µM.

The target of experiment [3] is AMP-activated protein kinase, AMPK (Homo sapiens) (UniProt P54646+O43741+P54619+Q9UGJ0+Q9Y478+Q13131+Q9UGI9). The experiment can be described thus: AMP-dependent Kinase enzyme assay. An in vitro enzyme assay that detects ADP turnover that is directly proportional to AMPK activity. This uses naive AMPK that is activated during the assay with MK-8722. The format is functional. Particulars: 30 µM.

Experiment [4] has as its target Sialic acid-binding Ig-like lectin 9 (Homo sapiens) (UniProt Q9Y336). As to the kind of experiment: Hs-Siglec9 ALPHAscreen SOP 20170721. As to conditions: 10 µM. For orientation: In Alpha technology, singlet oxygen from a donor bead excites a nearby acceptor bead.
The next experiment has as its system Trypanosoma cruzi. As to the kind of experiment: Trypanosoma cruzi phosphomannomutase and mannose-1-phosphate guanylyltransferase assay. As to conditions: 10 µM. It counts as functional.
Experiment [5] deals with T2, Arginase-2, mitochondrial (Homo sapiens) (UniProt P78540).
T2 sequence (whole entry): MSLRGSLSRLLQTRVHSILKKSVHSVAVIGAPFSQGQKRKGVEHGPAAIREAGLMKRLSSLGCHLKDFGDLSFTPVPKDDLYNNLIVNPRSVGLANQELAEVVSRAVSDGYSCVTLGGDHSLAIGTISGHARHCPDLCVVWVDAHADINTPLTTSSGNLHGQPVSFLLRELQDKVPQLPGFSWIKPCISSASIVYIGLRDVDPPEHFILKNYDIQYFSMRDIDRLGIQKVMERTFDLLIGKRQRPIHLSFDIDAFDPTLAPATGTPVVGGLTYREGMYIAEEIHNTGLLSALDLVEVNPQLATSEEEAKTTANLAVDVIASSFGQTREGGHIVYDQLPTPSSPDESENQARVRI
As to the kind of experiment: in vitro enzyme assay to detect the production of urea directly proportional to the activity of Arginase II. Further: in the data most compounds retested in dose-response had high values. The format is functional. As to conditions: 33.3 µM.

Experiment [6] concerns the target T3, Proteasome subunit beta (Trypanosoma cruzi) (UniProt O96673).
T3 sequence (whole entry): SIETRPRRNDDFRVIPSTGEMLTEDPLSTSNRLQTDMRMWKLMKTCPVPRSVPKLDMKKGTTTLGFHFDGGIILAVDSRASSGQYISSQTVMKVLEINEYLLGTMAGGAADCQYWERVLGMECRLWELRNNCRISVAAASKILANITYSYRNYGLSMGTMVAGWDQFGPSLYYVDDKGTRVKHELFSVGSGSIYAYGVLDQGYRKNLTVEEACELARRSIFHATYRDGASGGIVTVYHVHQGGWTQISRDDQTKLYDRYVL
As to the kind of experiment: Trypanosoma cruzi proteasome chymotrypsin-like activity (TcProtChymo) assay. Further: in the data most compounds retested in dose-response had high values. The format is functional. As to conditions: 9.37 µM.

The species entered for another experiment is Homo sapiens. As to the kind of experiment: To identify inhibition of the IFN signalling (Jak-Stat) pathway via expression of an eGFP reporter gene under the control of an IFN-stimulated response element (ISRE) containing MxA promoter. It counts as functional. As to conditions: 30 µM. In general terms: In a reporter assay the amount or activity of a reporter protein is the signal.

Experiment [7] deals with T4, Tyrosyl-tRNA synthetase, putative (Trypanosoma cruzi (strain CL Brener)) (UniProt Q4DSP6).
T4 sequence (whole entry): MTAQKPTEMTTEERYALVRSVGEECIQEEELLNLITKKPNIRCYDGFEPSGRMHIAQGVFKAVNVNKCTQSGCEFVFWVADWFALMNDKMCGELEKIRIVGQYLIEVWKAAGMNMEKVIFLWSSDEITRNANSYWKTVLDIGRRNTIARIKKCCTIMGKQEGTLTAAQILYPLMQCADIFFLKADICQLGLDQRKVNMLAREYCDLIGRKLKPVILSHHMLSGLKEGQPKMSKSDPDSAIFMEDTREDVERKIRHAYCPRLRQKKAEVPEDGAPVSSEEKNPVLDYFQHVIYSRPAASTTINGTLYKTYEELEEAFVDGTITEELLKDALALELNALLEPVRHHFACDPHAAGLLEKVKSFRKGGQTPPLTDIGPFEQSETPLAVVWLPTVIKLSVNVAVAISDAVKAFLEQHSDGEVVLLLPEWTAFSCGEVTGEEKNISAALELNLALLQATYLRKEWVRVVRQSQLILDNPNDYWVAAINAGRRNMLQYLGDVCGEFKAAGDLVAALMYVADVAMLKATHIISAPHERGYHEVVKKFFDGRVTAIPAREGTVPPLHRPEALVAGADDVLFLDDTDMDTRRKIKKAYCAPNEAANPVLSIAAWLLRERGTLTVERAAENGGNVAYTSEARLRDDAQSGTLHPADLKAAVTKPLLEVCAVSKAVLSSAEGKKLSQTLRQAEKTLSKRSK
As to the kind of experiment: Trypanosoma cruzi tyrosyl tRNA synthetase (TcYRS) _High Tyrosine SOP. Further: in the data most compounds retested in dose-response had high values. It counts as functional. As to conditions: 30 µM.

In experiment [8] the target is T4, Tyrosyl-tRNA synthetase, putative (Trypanosoma cruzi (strain CL Brener)). The experiment can be described thus: Trypanosoma cruzi tyrosyl tRNA synthetase (TcYRS) SOP. Particulars: 30 µM. The format is functional.
In experiment [9] the target is Chromo domain-containing protein 1 (Saccharomyces cerevisiae (strain ATCC 204508 / S288c) (Baker's yeast)) (UniProt P32657). The experiment can be described thus: ScCHD-1 Enzyme Inhibition Assay. Further: in the data most compounds retested in dose-response had high values. It counts as functional. Particulars: 30 µM.
Sequence of Chromo domain-containing protein 1 (Saccharomyces cerevisiae (strain ATCC 204508 / S288c) (Baker's yeast)) (P32657 whole entry, the tested form may be a part): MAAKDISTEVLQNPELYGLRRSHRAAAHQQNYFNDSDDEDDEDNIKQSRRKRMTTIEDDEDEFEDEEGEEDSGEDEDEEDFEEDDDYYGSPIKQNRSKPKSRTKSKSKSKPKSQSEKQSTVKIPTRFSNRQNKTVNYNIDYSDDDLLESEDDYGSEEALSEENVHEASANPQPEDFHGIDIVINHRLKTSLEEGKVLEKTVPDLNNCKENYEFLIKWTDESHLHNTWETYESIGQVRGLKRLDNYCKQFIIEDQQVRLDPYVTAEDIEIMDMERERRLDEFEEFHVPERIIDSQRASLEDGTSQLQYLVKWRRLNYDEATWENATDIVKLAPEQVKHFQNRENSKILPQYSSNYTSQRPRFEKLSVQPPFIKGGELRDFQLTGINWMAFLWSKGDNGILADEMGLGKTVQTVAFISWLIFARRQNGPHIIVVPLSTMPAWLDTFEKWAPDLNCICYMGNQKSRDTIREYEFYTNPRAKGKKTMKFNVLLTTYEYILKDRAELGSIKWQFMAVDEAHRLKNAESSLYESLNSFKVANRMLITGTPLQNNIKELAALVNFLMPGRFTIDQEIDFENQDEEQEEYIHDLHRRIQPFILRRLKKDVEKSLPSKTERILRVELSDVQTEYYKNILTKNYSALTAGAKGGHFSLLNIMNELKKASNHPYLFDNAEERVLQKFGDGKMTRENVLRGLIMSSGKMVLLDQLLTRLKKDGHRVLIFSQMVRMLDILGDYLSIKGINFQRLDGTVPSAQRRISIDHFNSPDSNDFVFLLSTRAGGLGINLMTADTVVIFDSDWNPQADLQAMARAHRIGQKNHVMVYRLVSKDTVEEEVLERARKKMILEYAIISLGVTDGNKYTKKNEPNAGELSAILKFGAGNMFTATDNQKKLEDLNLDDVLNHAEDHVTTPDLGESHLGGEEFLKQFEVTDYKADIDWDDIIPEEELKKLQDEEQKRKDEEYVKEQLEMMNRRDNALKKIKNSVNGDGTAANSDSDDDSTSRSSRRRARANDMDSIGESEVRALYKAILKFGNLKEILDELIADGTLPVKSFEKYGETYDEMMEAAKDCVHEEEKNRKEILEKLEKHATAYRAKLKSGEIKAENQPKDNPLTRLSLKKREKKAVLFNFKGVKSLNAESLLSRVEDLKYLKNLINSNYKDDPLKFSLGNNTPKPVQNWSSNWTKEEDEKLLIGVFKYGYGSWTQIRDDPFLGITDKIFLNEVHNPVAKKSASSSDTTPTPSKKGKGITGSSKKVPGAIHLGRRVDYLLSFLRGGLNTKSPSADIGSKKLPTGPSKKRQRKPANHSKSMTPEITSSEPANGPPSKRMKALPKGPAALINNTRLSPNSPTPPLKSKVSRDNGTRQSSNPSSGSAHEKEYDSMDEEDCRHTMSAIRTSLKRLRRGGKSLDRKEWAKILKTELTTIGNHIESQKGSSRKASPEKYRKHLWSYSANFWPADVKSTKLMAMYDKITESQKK

For some of these results: Entries with a potency or affinity are not part of this list.

Sequence of Sialic acid-binding Ig-like lectin 9 (Homo sapiens) (Q9Y336 whole entry): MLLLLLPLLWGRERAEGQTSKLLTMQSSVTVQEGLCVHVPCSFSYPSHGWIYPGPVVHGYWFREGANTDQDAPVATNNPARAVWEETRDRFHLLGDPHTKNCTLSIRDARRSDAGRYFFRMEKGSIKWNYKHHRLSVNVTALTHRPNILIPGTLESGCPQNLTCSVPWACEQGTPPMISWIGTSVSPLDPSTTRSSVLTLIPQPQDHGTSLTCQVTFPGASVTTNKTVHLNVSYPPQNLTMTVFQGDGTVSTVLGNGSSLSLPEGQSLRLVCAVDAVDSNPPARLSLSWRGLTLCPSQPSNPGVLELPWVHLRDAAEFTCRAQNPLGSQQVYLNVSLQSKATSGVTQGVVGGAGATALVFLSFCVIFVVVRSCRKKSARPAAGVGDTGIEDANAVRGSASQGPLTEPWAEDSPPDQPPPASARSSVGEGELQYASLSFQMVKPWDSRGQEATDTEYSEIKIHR
Sequence of Protein translocase subunit SecA (Escherichia coli (strain K12)) (P10408 whole entry): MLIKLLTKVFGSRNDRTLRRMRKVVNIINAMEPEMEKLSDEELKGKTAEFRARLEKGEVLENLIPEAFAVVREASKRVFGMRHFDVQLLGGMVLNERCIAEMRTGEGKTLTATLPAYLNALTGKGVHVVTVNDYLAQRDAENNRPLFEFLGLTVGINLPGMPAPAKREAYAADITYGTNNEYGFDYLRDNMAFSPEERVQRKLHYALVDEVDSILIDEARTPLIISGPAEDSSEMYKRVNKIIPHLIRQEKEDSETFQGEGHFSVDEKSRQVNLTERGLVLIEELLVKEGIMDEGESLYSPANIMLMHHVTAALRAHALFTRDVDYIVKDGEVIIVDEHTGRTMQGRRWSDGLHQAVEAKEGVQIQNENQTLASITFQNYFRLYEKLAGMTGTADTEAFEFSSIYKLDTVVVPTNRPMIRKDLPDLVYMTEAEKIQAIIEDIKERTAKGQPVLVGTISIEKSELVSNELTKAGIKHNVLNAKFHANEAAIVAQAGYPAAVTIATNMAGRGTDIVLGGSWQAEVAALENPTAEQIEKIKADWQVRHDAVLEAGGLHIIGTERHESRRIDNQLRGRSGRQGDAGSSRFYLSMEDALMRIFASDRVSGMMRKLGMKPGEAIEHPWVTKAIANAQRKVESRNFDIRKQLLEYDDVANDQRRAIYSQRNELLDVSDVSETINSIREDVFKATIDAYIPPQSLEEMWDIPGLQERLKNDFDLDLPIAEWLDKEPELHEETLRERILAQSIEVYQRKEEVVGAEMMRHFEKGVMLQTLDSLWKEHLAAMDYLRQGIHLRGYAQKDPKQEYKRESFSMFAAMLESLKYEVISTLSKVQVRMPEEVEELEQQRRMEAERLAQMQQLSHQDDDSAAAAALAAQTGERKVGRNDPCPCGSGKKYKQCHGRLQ

`CC(NC(=O)CNCCn1cccn1)c1ccc2c(c1)CCCC2` (stereo unspecified): the Percent Effect in experiment [1] is -8.2%; in experiment [2], 13%; in experiment [3], -1.74%; in experiment [4], 15.8%; with Trypanosoma cruzi it was 3.37%; in experiment [5] it was -6.41%. In addition, the Percent Effect in [6] is 9.46%; in the experiment listed under Homo sapiens, -3.61%; in experiment [7], 12.6%; in experiment [8] it was 26.8%; in experiment [9], -9.3%.
`Cc1cnn(CC2CN(Cc3nccn3C)CCO2)c1` (stereo unspecified): the Percent Effect was -2.86% in experiment [1]; 5.41% in [2]; -4.03% in experiment [3]; 2.01% in [4]; -1.95% with Trypanosoma cruzi; 3.14% in experiment [5]. Besides, the Percent Effect in [6] is 1.44%; in the experiment filed under Homo sapiens, 8.74%; in experiment [7], 6.93%; in experiment [8], 11%; in experiment [9] it was -1.23%.
Turning to `Cc1nc(N2CCN(C(=O)c3ccsc3)CC2)c2cnn(C)c2n1`, the Percent Effect was -3.6% in experiment [1]; 2.7% in experiment [2]; -6.08% in experiment [3]; 16.1% in [4]; 1.6% in the experiment on Trypanosoma cruzi; -6.01% in experiment [5]. The Percent Effect was 5.04% in experiment [6]; 5.31% in the experiment filed under Homo sapiens; 4.43% in experiment [7]; 13.6% in experiment [8]; -7.11% in [9].
For the compound `CCN1CCOC(CNCc2ccccc2OCc2ccccn2)C1` (stereo unspecified), the Percent Effect in experiment [1] was -2.71%; in experiment [2], 5.26%; in [3] it was -13%; in [4] it was -5.97%; in the experiment on Trypanosoma cruzi, -4.39%; in experiment [5] it was 3.24%. The Percent Effect in experiment [6] was 9.56%; in the experiment listed under Homo sapiens it was 9.07%; in experiment [7] it was 6.4%; in experiment [8], 13.6%; in [9], -8.14%.
Take `Cc1ncc2c(n1)CCN(C(=O)Cc1c(C)noc1C)C2`: the Percent Effect in [1] is -8.55%; in experiment [2] it was 13.2%; in experiment [3], -4.54%; in [4] it was 7.88%; with Trypanosoma cruzi, 9.62%; in experiment [5] it was -1.44%. Further, the Percent Effect in experiment [6] is 8.21%; in the experiment listed under Homo sapiens it was -0.465%; in experiment [7], 9.36%; in experiment [8], 18.5%; in experiment [9], -7.72%.
For `Cc1ccc(-c2nc(CNCCn3cccn3)cs2)o1`, the Percent Effect in experiment [1] was 1.6%; in [2] it was -429%; in experiment [3] it was 4.22%; in experiment [4] it was -1.49%; in the experiment on Trypanosoma cruzi it was 1.13%; in [5], 4.6%. The Percent Effect in [6] was 8.19%; in the experiment filed under Homo sapiens, 10.3%; in experiment [7], 11.3%; in experiment [8], 4.88%; in experiment [9], 1.79%.
For `N#Cc1ccccc1C(=O)N1CCC2(CC(=O)NC2=O)C1` (stereo unspecified), the Percent Effect in [1] was 0.342%; in experiment [2], 10.8%; in experiment [3] it was 0.526%; in experiment [4], 4.48%; in the experiment on Trypanosoma cruzi it was -5.21%; in experiment [5], -2.38%. For the same compound, the Percent Effect is 14% in experiment [6]; 14.1% in the experiment listed under Homo sapiens; 4.76% in [7]; 4.88% in experiment [8]; -3.81% in experiment [9].
Take `Cc1cccnc1NC(=O)NC(C)Cn1cccn1` (stereo unspecified): the Percent Effect is -8.41% in experiment [1]; 10.4% in [2]; 7.9% in [3]; 3.8% in experiment [4]; -5.62% with Trypanosoma cruzi; 1.78% in experiment [5]. Moreover, the Percent Effect in experiment [6] is 0.845%; in the experiment filed under Homo sapiens it was 23.3%; in [7], 3.88%; in experiment [8], 2.44%; in [9], -4.43%.
Regarding `O=C(c1ccc2c(c1)OCO2)N1CCC[C@]2(C[C@H](OCC3CC3)CO2)C1`, the Percent Effect was -3.85% in experiment [1]; 13.3% in [2]; 10.8% in experiment [3]; -11.4% in experiment [4]; 0.197% in the experiment with Trypanosoma cruzi; 2.56% in experiment [5]. Besides, the Percent Effect in experiment [6] is 5.37%; in the experiment listed under Homo sapiens, 6.01%; in experiment [7], 8.51%; in experiment [8] it was 14.1%; in experiment [9], -8.25%.
Regarding `CCOc1cccc(C(=O)N2CCN(c3nccc(OC)n3)CC2)c1`, the Percent Effect in experiment [1] is -7.2%; in experiment [2] it was 5.26%; in [3] it was 10.4%; in [4], -5.48%; with Trypanosoma cruzi, -7%; in [5] it was 1.8%. For the same compound, the Percent Effect in [6] is 6.51%; in the experiment listed under Homo sapiens it was 16.4%; in [7], -1.48%; in experiment [8], 1.24%; in [9] it was -2.73%.
As to `CCn1ccnc1CN1CCN(Cc2ccccn2)CC1C` (stereo unspecified), the Percent Effect in experiment [1] is 1.15%; in experiment [2] it was 5.41%; in experiment [3] it was -1.29%; in experiment [4], 3.52%; in the experiment on Trypanosoma cruzi it was -3.91%; in experiment [5], 5.42%. The Percent Effect in [6] is 9.04%; in the experiment listed under Homo sapiens, 12.7%; in [7], 8.91%; in experiment [8] it was 13.4%; in experiment [9], 14%.

Values taken from ChEMBL document CHEMBL3988442, “University of Dundee, Small-Polar-MMV Screening Library” (2021).
